FLuc modulator = qHTS profiling assay for firefly luciferase inhibitor/activator using purifed enzyme and Km concentrations of substrates (counterscreen for miR-21 project). Luciferin 4-monooxygenase (Photinus pyralis), P08659. AID 588342, 2011. Potency, µM (series often up to 57.5 µM), usual class: inhibitors. 6.9% of 360,000 active. purified FLuc, Km substrates, luminescence inhibition; further: nearly all actives have a fitted effect of over 55% in size
Target sequence (P08659 whole entry, looked up): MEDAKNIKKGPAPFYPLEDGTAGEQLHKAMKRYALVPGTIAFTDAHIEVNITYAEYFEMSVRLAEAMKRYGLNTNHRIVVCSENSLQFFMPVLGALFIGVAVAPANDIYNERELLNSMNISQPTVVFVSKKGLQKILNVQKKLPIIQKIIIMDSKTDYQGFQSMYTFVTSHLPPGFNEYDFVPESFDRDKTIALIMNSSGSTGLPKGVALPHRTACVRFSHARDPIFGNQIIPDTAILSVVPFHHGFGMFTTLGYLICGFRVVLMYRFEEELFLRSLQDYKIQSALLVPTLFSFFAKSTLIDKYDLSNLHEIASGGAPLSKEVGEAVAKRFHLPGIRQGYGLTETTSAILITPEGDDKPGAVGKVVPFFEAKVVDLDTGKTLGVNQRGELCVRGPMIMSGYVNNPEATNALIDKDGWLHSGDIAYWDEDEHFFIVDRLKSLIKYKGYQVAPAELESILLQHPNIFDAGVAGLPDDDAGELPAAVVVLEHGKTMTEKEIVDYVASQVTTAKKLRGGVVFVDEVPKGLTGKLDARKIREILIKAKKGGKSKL
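Purified P. pyralis luciferase (10nM final) with 10uM D-luciferin and 10uM ATP (Km levels) in 50mM Tris acetate pH 7.5, 10mM Mg acetate, 0.01% Tween-20, 0.05% BSA; qHTS 6-point titration, ~60 µM downward; luminescence read.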
Rab9 prom act = qHTS Assay for Rab9 Promoter Activators. AID 485297, 2010. Potency, µM (top dose mostly 9.22 µM), usual class: activators. Huh7 Rab9 promoter-luciferase reporter, luminescence, 24 h. 2.8% of 320,000 active; further: nearly all actives have a fitted effect of over 60% in size
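Cells were plated at 1500 per well in reduced-serum medium with 10% FBS and left 2 h. Compound in DMSO was then added for 24 h at 37 °C. Reporter signal was read by luminescence after 10 min with luciferase detection reagent.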
ELG1 repair inh = qHTS screen for small molecules that inhibit ELG1-dependent DNA repair in human embryonic kidney (HEK293T) cells expressing luciferase-tagged ELG1; HEK293T ELG1-luciferase reporter, luminescence, 16 h; DNA damage induced by 5-fluorouridine; AID 504467, 2011; Potency, µM (titrated, usually from 46.1 µM), hits mostly inhibitors; 2.3% of 330,000 active; further: nearly all actives have a fitted effect of over 55% in size
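5-Fluorouridine DNA damage + compound/DMSO, 2,000 cells/well, 16 h, 37 °C/5% CO2. ONE-Glo, 30 min RT, luminescence. Readout = decrease in reporter signal.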
NPC1 promoter act = qHTS Assay for NPC1 Promoter Activators; AID 485313, 2010; Huh7 NPC1 promoter luciferase reporter, 24 h; 2.4% of 320,000 active; Potency, µM (highest dose often 9.22 µM), usual class: activators; further: nearly all actives have a fitted effect of over 60% in size
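Luciferase expression driven by the NPC1 promoter was measured in stably transfected Huh7 cells after a 24 h compound incubation, using a luciferase reagent and a luminescence read.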
SMN2 splice enh = qHTS Assay for Enhancers of SMN2 Splice Variant Expression; HEK293 SMN2-luciferase splicing reporter, luminescence, 30-36 h; Potency, µM (top dose mostly 46.1 µM), hits mostly activators; 2.8% of 210,000 active; further: nearly all actives have a fitted effect of over 55% in size
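HEK293 cells carry an SMN2 […]–luciferase reporter in which exon 7 inclusion puts luciferase in frame. Cells were plated 10-12 h before compound addition, then incubated 30-36 h at 37C. ONE-Glo luminescence was read; sodium butyrate at 4.5 mM final served as control.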
ELG1 genotox = qHTS screen for small molecules that induce genotoxicity in human embryonic kidney (HEK293T) cells expressing luciferase-tagged ELG1; HEK293T ELG1-luciferase reporter, luminescence, 16 h; Potency, µM (top dose mostly 46 µM), actives largely listed as activators; 1.3% of 330,000 active; AID 504466, 2011; further: nearly all actives have a fitted effect of over 60% in size
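Cells (2,000/well) expressing the ELG1-luciferase fusion are dosed by pin tool and kept 16 hr at 37 °C, 5% CO2. Signal comes from ONE-Glo luciferase reagent after 30 min at room temperature.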
A number is an active result; . = inactive; ? = inconclusive; / = no result shown; [ ] = dose if it differs, or a comment. Rows were chosen to be rich in hits. Some 9.4% of all compounds tested hit in one or more screens of this group. The call rests on the fitted dose curve; in most records, active means well fitted curve in the direction sought with a large enough effect; inconclusive means small, poorly fitted or top-dose-only effect, or another doubt; inactive means no such curve, though single readings can be large; an effect the other way counts as inactive or inconclusive.

SMILES | FLuc modulator | Rab9 prom act | ELG1 repair inh | NPC1 promoter act | SMN2 splice enh | ELG1 genotox
Cc1c(C(=O)NCc2ccc3c(c2)OCO3)oc2ccc(S(=O)(=O)N3CCCCC3)cc12 | . | . | ? | . | . | .
O=C(c1cn(-c2ccccc2)nc1-c1cccnc1)N1CCCC(C(F)(F)F)C1 (configuration not stated) | . | . | . | . | / | .
NC(=O)c1ccsc1NC(=O)COC(=O)c1ccc(Cl)c(N)c1 | ? | . | 12µM | . | / | .
N#CCSc1nc(-c2ccccc2)nc2ccccc12 | ? | . | ? | . | / | .
COc1ccc(C(=O)Nc2cc(OC)c(NC(=O)c3ccco3)cc2OC)cc1 | ? | . | ? | . | . | .
Cc1ccc(NC(=O)c2ccc(F)c(S(=O)(=O)NCCc3ccccc3)c2)cc1F | . | / | / | / | / | /
COc1ccc(NC(=S)Nc2cnc3ccccc3c2)c(OC)c1 | 6.01µM | . | ? | . | . | .
Cc1cc(C)n(C(=O)c2cc3c(s2)CCCC3)n1 | 23.9µM | . | ? | . | . | .
CCOc1ccc(N(C)S(=O)(=O)c2ccc(C)c(C(=O)N3CCN(Cc4ccc5c(c4)OCO5)CC3)c2)cc1 | / | / | 16µM | / | / | .
CC(Sc1nc2ccccc2n1C)C(=O)Nc1ccc(N2CCOCC2)cc1 (configuration not stated) | 17µM | . | ? | . | . | .
Cn1c(=O)c2c(nc(C(=N)SCC(=O)O)n2C)n(C)c1=O | / | / | / | / | .[9.22 µM] | /
O=C(Nc1ccccc1)c1cn2ccccc2n1 | 0.95µM | 0.2µM | ? | 0.32µM | / | ?
CCc1ccc(-c2csc(NC(=O)COC(=O)CCc3nc4ccccc4s3)n2)cc1 | ? | 3.2µM | ? | 2.8µM | 5.6µM | ?
CSCC[C@H](NC(=O)[C@@H]1Cc2ccccc2CN1)C(=O)Nc1ccc2c(c1)OCCO2 | 15.1µM | ? | ? | ? | / | ?
c1ccc(-c2cnc(-c3cccnc3)o2)cc1 | 15µM | ? | ? | ? | . | ?
CC(=O)c1ccccc1C(=O)N1CCCC(CCC(=O)N2CCN(c3ccccn3)CC2)C1 (configuration not stated) | . | . | 23.1µM | . | / | .
Nc1c(Cl)ncnc1N/N=C/c1cccc(O)c1 | 17µM | . | ? | . | / | .
c1cc(-c2sc(-c3ccncc3)c(-c3ccncc3)c2-c2ccncc2)ccn1 | . | . | 18µM | . | .[9.22 µM] | .
Cc1cccc(Nc2nc(N)nc(CSc3nccn3C)n2)c1 | ? | 5µM | ? | ? | ? | ?
COc1ccc(C(=O)Nc2cc(C)nn2-c2ccc(C)cc2)cc1 | . | . | . | . | / | .
CC(=O)c1c(C(C)=O)c(C)n(NC(=O)c2ccncc2)c1C | . | . | . | . | 25µM | .
O=C(Nc1cccnc1Cl)c1cc2ccccc2o1 | 5.36µM | 1.26µM | ? | 1.58µM | / | 9.2µM
CCN1CCN(Cc2c(O)ccc3c2O/C(=C\c2ccc(C)cc2)C3=O)CC1 | ? | . | . | . | . | .
CCN=c1scc(C)n1/N=C/c1ccc(O)c(O)c1O | 3.4µM | . | . | . | . | .
CCOC(=O)c1ccc(NC(=O)c2nc[nH]c2C(=O)N[C@@H](Cc2ccccc2)C(=O)OC(C)(C)C)cc1 | . | . | 23µM | . | / | .
SMILES | FLuc modulator | Rab9 prom act | ELG1 repair inh | NPC1 promoter act | SMN2 splice enh | ELG1 genotox
CC(=O)c1cccc(NC(=O)Nc2ccc(C(=O)N3CCCC3)cc2)c1 | 6.7µM | . | 6.5µM | . | . | .
COc1ncc2nc(-c3ccc(F)cc3)c(=O)n(C[C@H]3CCCO3)c2n1 | / | / | / | / | . | /
COC(=O)c1sc(N)c(C(=O)OC)c1COC(=O)[C@@H](NS(=O)(=O)c1cccc(Cl)c1)C(C)C | . | . | 15µM | . | . | .
Cc1ccccc1OCC(=O)NC1=NCCS1 | 12µM | 2.8µM | ? | 1.8µM | 13µM | 9.2µM
COC(=O)CSc1nnc2n1C(C)(C)Cc1ccccc1-2 | . | . | . | . | . | .
CCC(=O)Nc1nc(-c2ccccc2)ns1 | 15µM | 2µM | ? | 4µM | 11µM | .
COc1cc(NC(=O)N2CCC(CN3CCCCCC3)CC2)cc(OC)c1OC | . | / | / | / | / | /
O=C1NN(c2cccc(Br)c2)C(=O)/C1=C\c1ccc(O)cc1 | 15µM | .[1.84 µM] | . | . | / | .
CCOc1ccccc1Nc1nc(-c2ccc(C)cc2)c(CC(=O)O)s1 | ? | / | / | / | . | /
COc1cc(OC)cc(-c2cc(N3C(=O)Nc4ccccc4N3O)n[nH]2)c1 | . | . | . | . | . | .
COc1ccc2oc(C(=O)Nc3ccccn3)c(C)c2c1 | 0.6µM | 4µM | ? | ? | / | ?
Cc1ccc(Cl)cc1N1CCN(C(=O)CSc2nnc3n2C(C)(C)Cc2ccccc2-3)CC1 | . | . | 11.6µM | . | . | .
O=C(CC1S/C(=N/N=C/c2cccnc2)NC1=O)Nc1ccccc1 (configuration not stated) | ? | . | . | . | . | .
Cc1ccc(NC(=S)/N=C(\N)Nc2nc(C)c3cc(C)ccc3n2)c(C)c1 | . | . | ? | . | . | .
O=S(=O)(c1ccc(Nc2ccc(-c3ccc4c(c3)OCCO4)nn2)cc1)N1CCCC1 | 5.4µM | . | ? | . | . | .
Cc1cccc(/C(N)=N/OC(=O)c2cccnc2)c1 | 9.5µM | 4µM | ? | ? | / | ?
CCn1c(CN2CCCCC2)nc2cc(S(=O)(=O)N3CCCCC3)ccc21 | / | . | . | . | / | .
CCc1ccc(NC(=O)C2CCCN(S(=O)(=O)c3ccc4c(c3)oc(=O)n4C)C2)cc1 (configuration not stated) | . | / | / | / | . | /
COc1ccc(-c2cc(C(=O)N3CCCCCC3)no2)cc1OC | 23.9µM | ? | ? | ? | / | ?
Cc1ccc2nc(NC(=O)c3cc(=O)c4cc(C)c(C)cc4o3)sc2c1 | . | / | / | / | . | /
COc1ccc(CN(C(=O)CSc2nnc(-c3ccccc3C)o2)c2ccc(F)cc2)cc1 | . | . | ? | . | . | .
O=C(Nc1nccs1)c1ccc(Br)c(S(=O)(=O)N2CCCC2)c1 | ? | . | . | . | / | .
O=C(Nc1ccc(F)c(Cl)c1)N1CCC(CN2CCOCC2)CC1 | . | / | / | / | / | /
Cc1ccc2nc(SCc3cccc([N+](=O)[O-])c3)nc(C)c2c1 | . | . | . | . | . | .
COc1ccc(CCNC(=O)c2ccc3c(c2)nc2n3CCOC2)cc1OC | . | / | / | / | / | /
N#Cc1cccc(CS(=O)(=O)c2nnnn2C2CCCCC2)c1 | / | / | / | / | . | /
CCc1nn(CC(=O)N2CCCCC2)c(=O)c2cc3sccc3n12 | . | / | / | / | . | /
Cn1cc(Cl)c(C(=O)N/N=C/c2ccc3c4c(cccc24)CC3)n1 | 0.54µM | 1.4µM | ? | 2µM | / | ?
Cc1ccc2nc(NC(=O)C3CCN(S(=O)(=O)c4cccc5nsnc45)CC3)sc2c1 | . | . | 16µM | . | . | .

Screening results from PubChem BioAssay.
